“And” between values parts separate entries of the source, which are not always exact repeats. Equal values may be shown once. Inconclusive results are not listed. The source made the active and inactive calls. The call rests on the fitted dose curve; in most records, active means well fitted curve in the direction sought with a large enough effect; inconclusive means small, poorly fitted or top-dose-only effect, or another doubt; inactive means no such curve, though single readings can be large; an effect the other way counts as inactive or inconclusive.
Experiments:
[1] = P-glycoprotein substrates identified in KB-8-5-11 adenocarcinoma cell line, qHTS therapeutic library screen (AID 1346987); further: nearly all actives have a fitted effect of over 65% in size
Method in brief: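 KB-8-5-11, a colchicine-selected P-gp-overexpressing KB-3-1 subline, was grown without colchicine for the assay. Cells were seeded at 500 cells/well, dosed in concentration-response and incubated 72 h at 37 degree C, 5% CO2. Viability was read by CellTiter-Glo luminescence.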

[2] = NS1 protein of Zika virus - qHTS assay to identify small molecule inhibitors in human HEK 293 cells (AID 1347053); further: nearly all actives have a fitted effect of over 55% in size
Method in brief: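 HEK 293; 20 h pre-culture, 37 C/5% CO2; cpd 1 h pre-infection; ZIKV MR766, MOI = 0.5, 24 h, 37 C; TR-FRET NS1 readout (two anti-NS1 Abs); norm. to no-virus vs infected.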

[3] = qHTS of pediatric cancer cell lines to identify multiple opportunities for drug repurposing: Primary screen for TC32 cells (AID 1347089); further: nearly all actives have a fitted effect of over 60% in size; on activity change, negative = cytotoxic: on the % scale 0 is the no-effect control and ±100 the full control effect
Method in brief: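 Luminescent ATP read-out (CellTiter-Glo) of metabolically active TC32 cells after 48 h exposure. Concentration-response curves came from 11-point (MIPE, 0.78 nM–46 µM) or 8-point (NPC, 0.59 nM–46 µM) primary titrations; follow-up used 11 points.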

[4] = qHTS of pediatric cancer cell lines to identify multiple opportunities for drug repurposing: Primary screen for DAOY cells (AID 1347090); further: nearly all actives have a fitted effect of over 55% in size;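 on activity change, negative = cytotoxic: series mostly up to about 46 µM; plate controls were DMSO for no effect and bortezomib for full effect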
Method in brief: (§1)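 Cell viability, CellTiter-Glo luminescence; 500-1,000 cells/well, 8- or 11-point titration, 48 h compound exposure at 37 degrees C, 5% CO2. Controls: DMSO neutral, bortezomib 2.3 µM final as positive.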

[5] = qHTS of pediatric cancer cell lines to identify multiple opportunities for drug repurposing: Primary screen for SJ-GBM2 cells (AID 1347091);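 on activity change, negative = cytotoxic: plate controls were DMSO neutral control for no effect and bortezomib for full effect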
Method in brief: as §1

[6] = qHTS of pediatric cancer cell lines to identify multiple opportunities for drug repurposing: Primary screen for A673 cells (AID 1347092); further: nearly all actives have a fitted effect of over 45% in size; on activity change, negative = cytotoxic: on the % scale 0 is the no-effect control and ±100 the full control effect
Method in brief: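 Cell viability of A673 measured by CellTiter-Glo ATP luminescence after 48 hours compound exposure. Dilution series spanned 0.78 nM to 46 µM (MIPE, 11-point) or 0.59 nM to 46 µM (NPC, 8-point); bortezomib 2.3 uM positive control.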

[7] = qHTS of pediatric cancer cell lines to identify multiple opportunities for drug repurposing: Primary screen for SK-N-MC cells (AID 1347093);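 on activity change, negative = cytotoxic: series mostly up to about 46 µM; plate controls were DMSO neutral control for no effect and bortezomib for full effect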
Method in brief: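 Metabolically active cells were quantified by ATP-dependent luminescence (CellTiter-Glo, 15 min at room temperature) following 48 h treatment. Cells had been plated at 500-1,000 per well and settled for 5 h beforehand.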

[8] = qHTS of pediatric cancer cell lines to identify multiple opportunities for drug repurposing: Primary screen for BT-37 cells (AID 1347094);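 on activity change, negative = cytotoxic: series mostly up to about 57 µM; plate controls were DMSO for no effect and bortezomib for full effect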
Method in brief: (§2)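 500-1,000 cells/well; 5 h pre-incubation 37 °C/5% CO2; compound pinned; 48 h; CellTiter-Glo, 15 min RT; luminescence. MIPE 11-pt from 0.78 nM, NPC 8-pt from 0.59 nM final. Bortezomib 2.3 µM final as positive control.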

[9] = qHTS of pediatric cancer cell lines to identify multiple opportunities for drug repurposing: Primary screen for NB-EBc1 cells (AID 1347095);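 on activity change, negative = cytotoxic: plate controls were DMSO neutral control for no effect and bortezomib for full effect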
Method in brief: as §2

[10] = qHTS of pediatric cancer cell lines to identify multiple opportunities for drug repurposing: Primary screen for U-2 OS cells (AID 1347096); further: nearly all actives have a fitted effect of over 50% in size;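 on activity change, negative = cytotoxic: plate controls were DMSO wells for no effect and bortezomib positive control wells for full effect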
Method in brief: (§3)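 Cells (500-1,000/well) rested 5 h, then received compounds for 48 h; metabolically active cells were measured by CellTiter-Glo luminescence. Final concentrations spanned up to 46 µM (MIPE, 11-point) or 0.59 nM-46 µM (NPC, 8-point) in primary screens, 11-point in follow-ups.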

[11] = qHTS of pediatric cancer cell lines to identify multiple opportunities for drug repurposing: Primary screen for SK-N-SH cells (AID 1347098); further: nearly all actives have a fitted effect of over 65% in size
Method in brief: as §3

[12] = qHTS of pediatric cancer cell lines to identify multiple opportunities for drug repurposing: Primary screen for NB1643 cells (AID 1347099); further: nearly all actives have a fitted effect of over 50% in size;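 on activity change, negative = cytotoxic: plate controls were DMSO neutral control for no effect and bortezomib positive control for full effect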
Method in brief: as §2

[13] = qHTS of pediatric cancer cell lines to identify multiple opportunities for drug repurposing: Primary screen for LAN-5 cells (AID 1347100);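 on activity change, negative = cytotoxic: plate controls were DMSO neutral control for no effect and bortezomib positive control for full effect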
Method in brief: as §3

[14] = qHTS of pediatric cancer cell lines to identify multiple opportunities for drug repurposing: Primary screen for BT-12 cells (AID 1347101); further: nearly all actives have a fitted effect of over 25% in size;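 on activity change, negative = cytotoxic: plate controls were DMSO for no effect and bortezomib positive control for full effect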
Method in brief: as §3

[15] = qHTS of pediatric cancer cell lines to identify multiple opportunities for drug repurposing: Primary screen for Rh18 cells (AID 1347102); further: nearly all actives have a fitted effect of over 65% in size; on activity change, negative = cytotoxic: on the % scale 0 is the no-effect control and ±100 the full control effect
Method in brief: as §3

[16] = qHTS of pediatric cancer cell lines to identify multiple opportunities for drug repurposing: Primary screen for Saos-2 cells (AID 1347097); further: nearly all actives have a fitted effect of over 40% in size; on activity change, negative = cytotoxic: on the % scale 0 is the no-effect control and ±100 the full control effect
Method in brief: as §2
Potency means the concentration at half of the fitted maximal effect.

C=CC(=O)Nc1ccc2ncnc(Nc3ccc(OCc4cccc(F)c4)c(Cl)c3)c2c1
active: Potency [1] 23.5 µM and 16.4 µM | Potency [2] 10500 nM | Potency [3] 4660 nM | Potency [4] 46.9 nM | Potency [5] 29.6 nM | Potency [6] 1 nM | Potency [7] 16.6 nM | Potency [8] 15.3 nM | Potency [9] 52.6 nM | Potency [10] 5900 nM | Potency [11] 171 nM | Potency [12] 74.3 nM | Potency [13] 1 nM | Potency [14] 17.2 nM | Potency [15] 7430 nM

O=C(O)C[C@H](O)C[C@H](O)C=Cc1c(C2CC2)nc2ccccc2c1-c1ccc(F)cc1
inactive: Potency [2]
active: Potency [1] 7.43 µM | Potency [3] 11700 nM | Potency [4] 1180 nM | Potency [5] 11800 nM | Potency [6] 3720 nM | Potency [7] 4690 nM | Potency [8] 15300 nM | Potency [9] 20900 nM | Potency [10] 9350 nM | Potency [16] 833 nM | Potency [11] 4820 nM | Potency [12] 9350 nM | Potency [14] 273 nM | Potency [15] 4690 nM

CCN1CCN(C(=O)N[C@H](C(=O)N[C@@H]2C(=O)N3C(C(=O)O)=C(CSc4nnnn4C)CS[C@@H]23)c2ccc(O)cc2)C(=O)C1=O
inactive: outcome [1] inactive [at 9.29 µM] | Potency [2] | activity change, negative = cytotoxic [3] 13.6% [at 9.17 µM] | activity change, negative = cytotoxic [4] 8.24% [at 9.22 µM] | activity change, negative = cytotoxic [5] 24.4% [at 9.22 µM] | activity change, negative = cytotoxic [6] 6.36% [at 9.22 µM] | activity change, negative = cytotoxic [7] -14.8% [at 9.22 µM] | activity change, negative = cytotoxic [8] 17.1% [at 11.5 µM] | activity change, negative = cytotoxic [9] 14.5% [at 9.22 µM] | activity change, negative = cytotoxic [10] 20.8% [at 9.22 µM] | activity change, negative = cytotoxic [16] 18.2% [at 9.22 µM] | activity change, negative = cytotoxic [12] 17.1% [at 9.22 µM] | activity change, negative = cytotoxic [13] -3.47% [at 9.22 µM] | activity change, negative = cytotoxic [14] 17.1% [at 11.5 µM] | activity change, negative = cytotoxic [15] 10.3% [at 9.22 µM]

CN(C)c1ccc(C(=O)NCCCCCCC(=O)NO)cc1
inactive: Potency [2]
active: Potency [1] 3.72 µM | Potency [3] 2620 nM | Potency [4] 2350 nM | Potency [5] 743 nM | Potency [6] 1180 nM | Potency [7] 332 nM | Potency [8] 153 nM | Potency [9] 469 nM | Potency [10] 1180 nM | Potency [16] 118 nM | Potency [11] 2410 nM | Potency [12] 296 nM | Potency [13] 132 nM | Potency [14] 1530 nM | Potency [15] 93.5 nM

COc1ccnc2[nH]cc(C(=O)C(=O)N3CCN(C(=O)c4ccccc4)C[C@@H]3C)c12
inactive: Potency [1] | Potency [2] | Potency [3] | Potency [4] | Potency [5] | Potency [6] | Potency [7] | Potency [8] | Potency [9] | Potency [10] | Potency [16] | Potency [13] | Potency [14] | Potency [15]

CC(=O)NCC(=O)N1[C@H]2CC[C@H]1c1cc(Nc3ncc(C(F)(F)F)c(NC4CCC4)n3)ccc12
inactive: Potency [10]
active: Potency [1] 3.72 µM | Potency [2] 13200 nM | Potency [3] 131 nM | Potency [4] 18700 nM | Potency [5] 83.3 nM | Potency [6] 3720 nM | Potency [7] 118 nM | Potency [8] 24300 nM | Potency [9] 66.2 nM | Potency [16] 743 nM | Potency [11] 1080 nM | Potency [12] 1180 nM | Potency [13] 33.2 nM | Potency [14] 24300 nM

C=C1C[C@@]2(O)O[C@@]3(C[C@H]2C(C)C)[C@H](C)CC[C@H]13
inactive: Potency [1] | Potency [2] | Potency [3] | Potency [4] | Potency [5] | Potency [6] | Potency [7] | Potency [8] | Potency [9] | Potency [10] | Potency [16] | Potency [11] | Potency [12] | Potency [13] | Potency [14] | Potency [15]

CC1(C)[C@H](O[C@H]2O[C@H](C(=O)O)[C@@H](O)[C@H](O)[C@H]2O[C@@H]2O[C@H](C(=O)O)[C@@H](O)[C@H](O)[C@H]2O)CC[C@@]2(C)[C@H]1CC[C@]1(C)[C@H]2C(=O)C=C2[C@H]3C[C@@](C)(C(=O)O)CC[C@]3(C)CC[C@]21C
inactive: Potency [1] | Potency [2] | Potency [3] | Potency [4] | Potency [5] | Potency [6] | Potency [7] | Potency [8] | Potency [9] | Potency [10] | Potency [16] | Potency [11] | Potency [12] | Potency [13] | Potency [14] | Potency [15]

O=C(CN1C(=O)C2(CCCC2)NC[C@H]1c1cc(F)cc(F)c1)Nc1ccc2c(c1)C[C@@]1(C2)C(=O)Nc2ncccc21
inactive: Potency [1] | Potency [2] | Potency [3] | Potency [4] | Potency [5] | Potency [6] | Potency [7] | Potency [8] | Potency [9] | Potency [10] | Potency [16] | Potency [11] | Potency [12] | Potency [13] | Potency [14] | Potency [15]

Cc1cc(-c2nnc3n2CCCCC3)c(C)n1-c1ccccc1
inactive: Potency [1] | Potency [2] | Potency [3] | Potency [4] | Potency [5] | Potency [6] | Potency [7] | Potency [8] | Potency [9] | Potency [10] | Potency [16] | Potency [11] | Potency [12] | Potency [13] | Potency [14] | Potency [15]

CC(C)N1[N]C(=C2C=c3cc(O)ccc3=N2)c2c(N)ncnc21
active: Potency [1] 0.105 µM | Potency [2] 4690 nM | Potency [3] 2940 nM | Potency [4] 5900 nM | Potency [5] 93.5 nM | Potency [6] 1480 nM | Potency [7] 148 nM | Potency [8] 344 nM | Potency [9] 590 nM | Potency [10] 14800 nM | Potency [16] 5260 nM | Potency [11] 19200 nM | Potency [12] 18700 nM | Potency [13] 5900 nM | Potency [14] 485 nM | Potency [15] 5900 nM

C[C@H](CCC(=O)O)[C@H]1CCC2C3C[C@H](O)[C@@H]4C[C@H](O)CC[C@]4(C)C3CC[C@@]21C (stereo not given in full)
inactive: Potency [1] | Potency [2] | Potency [3] | Potency [4] | Potency [5] | Potency [6] | Potency [7] | Potency [8] | Potency [9] | Potency [10] | Potency [16] | Potency [11] | Potency [13] | Potency [14] | Potency [15]
